Screens as filed in PubChem.
Mito fusion act – mitochondrial division inhibition or fusion activation | Potency, µM (titrated, usually from 46.1 µM), inactives show at the highest dose growth rescue (activation), usual class: activators | S. cerevisiae fusion-defective mutant growth rescue, CellTiterGlo 48 h | actives 0.23% (n = 320,000) | AID 485298; also: % of control where 0% means no effect; nearly all actives have a fitted effect of over 45% in size
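Luminescent cell viability in 1536-well qHTS format served as the measure of rescued growth in ts fusion-mutant S. cerevisiae cultured on non-fermentable YPEG for 48 hours at 37C.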
SW480 rereplic – inducers of DNA re-replication in SW480 colon cancer cells | SW480 DNA re-replication, Hoechst DNA content imaging, 48 h | Potency, µM (titrated, usually from 46.1 µM), for the others: at the highest dose re-replication activation, most hits filed as activators | actives 1.8% (n = 340,000); also: % of control where 0% means no effect; nearly all actives have a fitted effect of over 55% in size
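SW480 cells exposed to compounds for 48 hr at 37 C, 5% CO2, then Hoechst-stained 40 min. Nuclear DNA content imaged by fluorescence scanning (405 nm excitation, 500-530 nm emission); re-replication scored as increased high-intensity nuclei.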
MCF10A rerep – DNA re-replication induction in MCF 10a cells; actives 2.9% (n = 350,000); MCF 10A DNA re-replication, Hoechst nuclear intensity, 48 h; AID 624296; Potency, µM (series often up to 46.1 µM), for the others: at the top dose activity, positive = re-replication, hits mostly activators; also: % of control where 0% means no effect; nearly all actives have a fitted effect of over 50% in size
a7 integrin act – integrin-mediated muscular dystrophy alleviation activation | alpha7betagal myoblasts, beta-gal FDG fluorescence, 48 h | Potency, µM (series often up to 38.3 µM), for the others: at the top dose activation, most hits filed as activators | actives 0.064% (n = 350,000);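 also: 100% = response of the positive control SU9516; nearly all actives have a fitted effect of over 60% in size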
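alpha7betagal+/- myoblasts (passage 13, 250/well) treated 48 h at 37C with compounds at 1:260 dilution of DMSO stock. Lysed, then beta-galactosidase activity read as FDG fluorescence (ex 480/em 540) after 30 min, with pre-read for autofluorescence.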
AT treatment – potential ataxia-telangiectasia treatments restoring KAP-1 phosphorylation; F2112 A-T fibroblasts, KAP-1 phosphorylation AlphaLISA; neocarzinostatin DNA damage 30 min before lysis; actives 0.19% (n = 320,000); Potency, µM (doses to about 57.5 µM), for inactives: at the top dose activation, usual class: activators; also: % of control where 0% means no effect; nearly all actives have a fitted effect of over 45% in size
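ATM-like activity read as KAP-1 phosphorylation via AlphaLISA donor/acceptor antibody pairs after lysis and 6 hr at 25C. Cells were ATM-null patient fibroblasts (F2112, hTERT), dosed 60 min, then exposed to the DSB inducer NCS for 30 min.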
An asterisk follows results filed as active; ! = a repeat was not active. Shown are actives, neighbours in structure and some others; about 4.2% of the full set was active somewhere. Calls follow the shape of the dose curve; as a rule, active = well fitted activation curve with a large enough effect; inconclusive = small, poorly fitted or top-dose-only effect; inactive = no such curve, though single readings can be large or run the other way. Potency is read from the fitted curve at half-maximal effect.

Results for C[N+]1([O-])[C@@H]2CC(OC(=O)[C@@H](CO)c3ccccc3)C[C@@H]1[C@H]1O[C@H]12 (stereo partly specified) ?
SW480 rereplic: 3%; MCF10A rerep: 10%

How did CCCCCCC(=O)O[C@H]1CC[C@H]2[C@@H]3CCC4CC(=O)C=C(C)[C@]4(C)[C@H]3CC[C@]12C (stereo partly specified) do in these assays?
SW480 rereplic: inconclusive; MCF10A rerep: 14%

What do the screens show for `COc1ccc(C(=O)Nc2ccccc2-c2nnn(CC(=O)Nc3ccc4c(c3)OCCO4)n2)cc1`?
Mito fusion act: -5%; SW480 rereplic: 4%; MCF10A rerep: 16µM*; a7 integrin act: 29%; AT treatment: 6%

How did NS(=O)(=O)c1cc(C2(O)NC(=O)c3ccccc32)ccc1Cl (stereo unspecified) do in these assays?
Mito fusion act: -1%; SW480 rereplic: -47%; MCF10A rerep: -42%; AT treatment: 6%

How did C[C@]12CCC3C(CC[C@H]4CC(O)CC[C@]34C)C1CC/C2=N/NC(=O)c1ccncc1 (stereo partly specified) do in these assays?
Mito fusion act: -32%; SW480 rereplic: 12%; MCF10A rerep: inconclusive; a7 integrin act: -18%; AT treatment: -11%

What do the screens show for `CC(=O)OC1CC(OC2C(O)CC(OC3C(O)CC(OC4CCC5(C)C(CCC6C5CCC5(C)C(C7=CC(=O)OC7)CCC65O)C4)OC3C)OC2C)OC(C)C1OC1OC(CO)C(O)C(O)C1O` (stereo unspecified)?
SW480 rereplic: 0.92µM*; MCF10A rerep: 15%; a7 integrin act: -18%

Results for Nc1c(C(=O)NCCCc2ccccc2)c2nc3ccccc3nc2n1Cc1cccs1 ?
Mito fusion act: 8%; SW480 rereplic: 2.9µM*; MCF10A rerep: inconclusive; a7 integrin act: -63%; AT treatment: inconclusive

Results for CC(C)(C)NC(=O)C1CC2CCCCC2CN1 (stereo unspecified) ?
Mito fusion act: 3.5µM*; SW480 rereplic: 3%; MCF10A rerep: -12%; a7 integrin act: inconclusive; AT treatment: 8%

Results for COc1ccc(/C=C/C=C2C(=O)NC(=S)NC2=O)cc1 ?
SW480 rereplic: 16µM*; MCF10A rerep: 5.8µM*; a7 integrin act: 2%

Results for CC[N+](C)(CC)CCOC(=O)C(O)(c1ccccc1)c1ccccc1 ?
SW480 rereplic: 0%; MCF10A rerep: 4%

What do the screens show for `C=C1C(C)C2C(Cc3ccccc3)NC(=O)C23OC(=O)/C=C/C(O)CCCC(C)C/C=C/C3C1O` (stereo unspecified)?
SW480 rereplic: 9.2µM*; MCF10A rerep: 6.5µM*; a7 integrin act: -46%

Results for Cc1onc(-c2ccccc2)c1C(=O)N[C@@H]1C(=O)N2[C@@H]1SC(C)(C)[C@@H]2C(=O)O ?
Mito fusion act: -1%; SW480 rereplic: -6%; MCF10A rerep: 7%; AT treatment: -14%

How did COP(=O)(OC)c1nc(-c2cccc3ccccc23)oc1N1CCCCC1 do in these assays?
Mito fusion act: 7%; SW480 rereplic: inconclusive; MCF10A rerep: 21µM*; a7 integrin act: -5%; AT treatment: 22%

Results for O=C(NN=Cc1ccc(N(CCCl)CCCl)cc1)C(=O)c1c[nH]c2ccccc12 ?
SW480 rereplic: inconclusive; MCF10A rerep: 16µM*; a7 integrin act: -23%

What do the screens show for `COc1ccc(C=C2C(=O)NC(=S)NC2=O)cc1OC`?
SW480 rereplic: 1%; MCF10A rerep: -2%; a7 integrin act: -5%

Results for COc1ccc(Cn2c(O)c(/C=N/NC(=O)c3ccccc3O)c(=O)[nH]c2=O)cc1 ?
Mito fusion act: 11%; SW480 rereplic: -3%; MCF10A rerep: 4.6µM*; a7 integrin act: 12%; AT treatment: -2%

What do the screens show for `CCOC(=O)c1c(-n2c(C)cc(/C=C3/C(=O)NC(=O)N(CC)C3=O)c2C)sc2c1CCCC2`?
SW480 rereplic: 4%; MCF10A rerep: 10%; a7 integrin act: 21%

Results for CCCCn1c(N)c(N(CC(C)C)C(=O)c2cc(Br)c(Br)s2)c(=O)[nH]c1=O ?
SW480 rereplic: 7%; MCF10A rerep: inconclusive; a7 integrin act: -14%

Results for CC12CCC3c4ccc(OC(=O)N(CCCl)CCCl)cc4CCC3C1CCC2O (stereo unspecified) ?
SW480 rereplic: inconclusive; MCF10A rerep: 21µM*; a7 integrin act: -16%

Results for NC(N)=S ?
SW480 rereplic: 2%; MCF10A rerep: -7%; AT treatment: -51%

What do the screens show for `Cc1cc(O)cc2c1O[C@](C)(CCC[C@H](C)CCC[C@H](C)CCCC(C)C)CC2`?
SW480 rereplic: 6%; MCF10A rerep: 19%

What do the screens show for `Cn1cc(/C=C(\C(=O)O)C(C(=O)O)=C2CCCCC2)c2ccccc21`?
Mito fusion act: 1%; SW480 rereplic: -25%; MCF10A rerep: 4%; a7 integrin act: 0%; AT treatment: -3%

How did Clc1ccc(COC(Cn2ccnc2)c2ccc(Cl)cc2Cl)c(Cl)c1 (stereo unspecified) do in these assays?
Mito fusion act: 3.5µM*; SW480 rereplic: inconclusive; MCF10A rerep: 12µM*; AT treatment: 6%

How did CCN(CC)c1ccc(N=Cc2c(O)n(Cc3ccccc3)c(=O)[nH]c2=O)cc1 do in these assays?
Mito fusion act: 7%; SW480 rereplic: 0.52µM*!; MCF10A rerep: inconclusive; a7 integrin act: 10%; AT treatment: 0%

How did CC1=C(C(=O)O)N2C(=O)C(NC(=O)c3nn(C)cc3[N+](=O)[O-])C2SC1 (stereo unspecified) do in these assays?
Mito fusion act: 1%; SW480 rereplic: -14%; MCF10A rerep: 4%; a7 integrin act: 1%; AT treatment: 1%

Results for COc1cc(/C=N/Nc2ccc(S(N)(=O)=O)cc2)cc(OC)c1OC ?
Mito fusion act: -1%; SW480 rereplic: -2%; MCF10A rerep: inconclusive; a7 integrin act: 3%; AT treatment: -18%

What do the screens show for `CCCOP(=O)(OCCC)c1nc(-c2ccccc2)oc1NCc1ccccc1`?
Mito fusion act: 23%; SW480 rereplic: 15µM*; MCF10A rerep: inconclusive; a7 integrin act: -70%; AT treatment: 17%

What do the screens show for `CCCCCn1c(=O)c(C(=O)NCCc2ccccc2)c(O)c2ccccc21`?
Mito fusion act: -1%; SW480 rereplic: 3%; MCF10A rerep: 23µM*; a7 integrin act: -39%; AT treatment: 29%

How did CCOC(=O)C1CCN(/C=C2/C(=O)NC(=S)N(c3ccccc3F)C2=O)CC1 do in these assays?
Mito fusion act: 1%; SW480 rereplic: -2%; MCF10A rerep: -3%; a7 integrin act: 10%; AT treatment: -2%
